High-throughput results (PubChem BioAssay)
Shown are actives, neighbours in structure and some others; about 3.5% of the full set was active somewhere.
BoNT F protease: BoNT F light chain protease inhibition; Multiplex microsphere protease cleavage assay, flow cytometry; inhibition, % at 10 µM; 0.22% of 360,000 active; in the data active = inhibition above about 35%, passing the limit was not always enough; inconclusive = no clear call, values can overlap the other calls
BJeLR viability: BJeLR cell viability loss; BJeLR (HRASV12) viability, CellTiter-Glo ATP luminescence, 48 h; inhibition, % (no concentration beside the values); 0.17% of 300,000 active; AID 1554; in the data active = inhibition above about 50%; inconclusive = no clear call, values can overlap the other calls
Anthrax LF prot: anthrax lethal factor protease inhibition | inhibition, % at 10 µM | P15917 | multiplex microsphere protease cleavage assay, LF | 0.12% of 360,000 active
BoNT-A LC inh2: blocks Botulinum neurotoxin A light chain protease. multiplex microsphere protease substrate cleavage, flow cytometry. inhibition, % at 10 µM. 0.17% of 360,000 active
Autofluor counter: counter-screen for toxin protease inhibitors: compound fluorescence; compound autofluorescence counterscreen, microsphere flow cytometry; hits give high values; fluorescence intensity (test concentration not listed); 3.1% of 360,000 active; in the data active = fluorescence intensity above about 16000; inconclusive = no clear call, values can overlap the other calls
Numbers stand for hits; – = inactive; ? = inconclusive; · = not tested or not shown. Cut-off read from the data, not from the text of the source, unless noted: active = inhibition above about 30%; inconclusive = no clear call, values can overlap the other calls; inactive = below that.

SMILES | BoNT F protease | BJeLR viability | Anthrax LF prot | BoNT-A LC inh2 | Autofluor counter
COc1ccc(OC)c(NC2c3ncccc3C(=O)N2Cc2ccco2)c1 (stereo not drawn) | – | – | – | – | 16912
CCCCc1nc2ccccc2c(=O)n1-c1ccccc1[N+](=O)[O-] | – | – | – | – | ?
CCOC(=O)c1c(Nc2ccccc2)sc(/C=C2\C=Nc3ccccc32)c1O | – | – | – | – | 17134
O=C(NNC(=O)c1ccco1)c1cccc([N+](=O)[O-])c1 | 37.8 | – | – | – | –
O=C(NCC(c1ccco1)N1CCCCC1)c1ccc(S(=O)(=O)Nc2ccccc2)cc1 (stereo not drawn) | – | – | – | – | ?
Cc1cc2oc(C(=O)N(Cc3ccccc3)C3CCS(=O)(=O)C3)cc(=O)c2cc1Cl (stereo not drawn) | – | – | – | – | 19953
COc1cccc(C(=O)N/N=c2\oc3c(OC)cccc3cc2C(=O)NCc2ccccc2)c1 | – | – | – | – | –
COc1ccc(CCNC(=O)CSCc2n[nH]c(=O)[nH]2)cc1OC | – | – | – | ? | 20702
CN(C)S(=O)(=O)c1ccc2nc(NC(=O)c3cccnc3)sc2c1 | – | – | – | – | –
Cc1cc(C)n(-c2ncc3c(n2)N(C)CCOC3=O)n1 | – | – | – | – | –
O=C(CCSc1nnc2ccccn12)Nc1ccc(F)cc1 | – | – | – | – | 23399
CC(C)(C)c1cc(NC(=O)C2(C)CCN2C(=O)C2(c3ccccc3)CCCC2)no1 (stereo not drawn) | – | · | – | – | –
O=C(C1CC(=O)N(C2CCCCCCC2)C1)N1CCC2(CC1)OCCO2 (stereo not drawn) | – | – | – | – | 22759
COC(=O)C1=C(C)N(Cc2ccccc2)C(=NCc2cccc(C(F)(F)F)c2)N[C@H]1c1cccc(F)c1 | – | 99.1 | – | – | –
Cn1c(NCc2ccccc2)nc2cc(-c3ccccc3)sc2c1=O | – | · | – | – | –
Cc1cc(NS(=O)(=O)c2ccc(C(C)C)cc2)no1 | – | – | – | – | –
COc1cccc(C(=O)NNC(=O)Cc2ccc([N+](=O)[O-])cc2)c1 | – | – | – | – | –
CCOC(=O)N1CCN(Cc2c(O)ccc3ccccc23)CC1 | ? | – | – | – | –
CCCCCCN1C[C@H](O)[C@@H](n2cc(C3CC3)nn2)C[C@@H]1c1ccc(C)cc1 | – | · | – | – | –
Cc1[nH]nc2c1/C(=N/O)CC(c1ccccc1)C2 (stereo not drawn) | – | – | – | – | –
COCCNC(=O)c1ccccc1NC(=O)CN(c1ccc2c(c1)OCO2)S(C)(=O)=O | – | – | – | – | –
CCc1nnc(NC(=O)CSc2nnc(C)n2Cc2ccccc2)s1 | – | – | – | – | –
O=C(Nc1ccc(F)cc1F)N1CCCCC1c1cccnc1 (stereo not drawn) | – | – | – | ? | 22683
CCOC(=O)NC(Nc1sc2c(c1C(N)=O)CCCC2)(C(=O)OCC)C(F)(F)F (stereo not drawn) | – | – | – | ? | 20183
O=C(Nc1cc(C(F)(F)F)ccc1-n1cncn1)c1ccc(Br)cc1 | – | – | – | – | 24053
SMILES | BoNT F protease | BJeLR viability | Anthrax LF prot | BoNT-A LC inh2 | Autofluor counter
COC(=O)c1cc(C(=O)Nc2ccc(C)cn2)cc([N+](=O)[O-])c1 | – | – | – | ? | 22666
Cn1c(=O)c2c(nc(CN3CCC(C(N)=O)CC3)n2CCc2ccccc2)n(C)c1=O | – | – | – | ? | 19348
CC1(C(=O)NS(=O)(=O)c2ccccc2Cl)CCN1C(=O)c1ccccc1CCc1ccccc1 (stereo not drawn) | – | · | – | – | –
CCCc1cc(C(N)=O)c(NC(=O)c2ccco2)s1 | – | – | – | – | 16987
COc1ccc(C(=O)OCC(=O)Nc2ccc(OC(F)F)cc2)c(OC)c1 | – | – | – | – | 16151
Cc1ccc(N2CCN(C(=S)Nc3ccc(Cl)cc3)CC2)cc1 | – | – | – | – | –
NC(=O)c1ccc(-c2ncc(-c3ccccc3)o2)cc1 | – | – | – | – | 18854
COc1cc(OC)c(C2=NOC(C(=O)NCc3cccs3)C2)cc1Cl (stereo not drawn) | – | 63 | – | – | –
COc1ccc(C2SCC(=O)Nc3c2c(C)nn3C2CCOC(C)(C)C2)cc1OC (stereo not drawn) | – | – | – | ? | 23587
COC(=O)[C@H](Cc1ccccc1)NC(=O)N1CCCCCC1 | – | – | – | – | –
COC(=O)[C@@]1(Sc2ccc(C)cc2)CC(=O)N(C(=O)c2ccccc2)[C@@H]1c1ccccc1 | – | · | – | – | –
Cc1nn(-c2ccc(F)cc2)c2sc(C(=O)OCC(=O)N3CCC(C)CC3)cc12 | – | – | – | ? | 19994
CCOC(=O)CN1C(=O)S/C(=C/C=C/c2ccc(N(C)C)cc2)C1=O | – | – | – | – | –
Cc1ccc2c(c1)CCCN2C(=O)c1ccoc1C | – | – | – | – | 21940
Cn1cc(-c2coc3c(C(=O)NCc4cccs4)cccc23)cn1 | – | · | – | – | –
O=C(CCCn1c(SCC(=O)NCC2CCCO2)nc2ccccc2c1=O)NCc1ccccc1 (stereo not drawn) | – | – | – | – | 22190
Clc1ccccc1Nc1nnc(-c2ccncc2)s1 | – | 85 | – | – | –
CCC(=O)N1CCN(c2ccc(Cl)cc2NC(=O)c2ccc(Br)o2)CC1 | – | – | – | – | 22198
CC(C)c1ccc2nc(SCC(=O)NCC3CCCO3)c(C#N)cc2c1 (stereo not drawn) | – | – | – | – | –
CN1CCCC1=Nc1ccccc1 | – | · | – | – | –
Cc1nc(C(F)(F)F)ccc1C(=O)N1CCCCCC1(C)C(=O)NCC(C)C (stereo not drawn) | – | · | – | – | –
CCn1cc([N+](=O)[O-])c(C(=O)Nc2c(C)nn(Cc3c(F)c(F)c(F)c(F)c3F)c2C)n1 | – | – | – | – | 20974
Cc1ccc(N=Cc2c(C)[nH]n(-c3nc4ccccc4[nH]3)c2=O)cc1 | – | 103 | – | – | –
CS(=O)(=O)Nc1cccc(-c2cc(NC=O)c3ncc(-c4ccc(F)c(Cl)c4)n3c2)c1 | – | · | – | – | –
O=C(CCCN1C(=O)c2cccc3cccc(c23)C1=O)NCc1cccnc1 | – | – | – | – | –
SMILES | BoNT F protease | BJeLR viability | Anthrax LF prot | BoNT-A LC inh2 | Autofluor counter
CCN(CC)C(=O)CSc1nnc2sc3ccccc3n12 | – | – | – | – | 19933
O=S(=O)(c1ccc(Cl)c(Cl)c1)c1snnc1-c1ccccc1 | – | 52.6 | – | – | –
Cc1ccc(S(=O)(=O)C(CCC(=O)N2CCOCC2)S(=O)(=O)c2ccc(C)cc2)cc1 | – | – | – | – | 16223
O=C(CSc1ccc2ccccc2c1)NC1CCCc2ccccc21 (stereo not drawn) | – | – | – | – | –
CCOC(=O)c1c(CN2CCCCC2)oc2ccc(O)cc12 | – | – | – | – | –
COc1ccc(-c2nnc(-c3cccnc3)o2)cc1OC | – | – | – | – | 24717
CCc1ccc(CCC(=O)Nc2sc(C)c(C)c2C(=O)OC)o1 | – | – | – | – | 21036
NC(Cc1ccc(C(F)(F)F)cc1)c1csc(Nc2ccc(S(N)(=O)=O)cc2)n1 (stereo not drawn) | – | · | – | – | –
CCCn1c(=O)c(C(=O)Nc2ccccc2C)c(O)c2ccccc21 | ? | – | – | – | –
